A selection: hits, their analogues and other compounds. The true share with any hit is near 27%.
sEH inh = inhibitors of human soluble epoxide hydrolase. P34913. recombinant human sEH enzymatic activity assay. inhibition, % at 2 µM. 91,000 tested, 0.34% active. AID 707; in the data active = inhibition above about 80%
Target sequence (P34913 whole entry, looked up): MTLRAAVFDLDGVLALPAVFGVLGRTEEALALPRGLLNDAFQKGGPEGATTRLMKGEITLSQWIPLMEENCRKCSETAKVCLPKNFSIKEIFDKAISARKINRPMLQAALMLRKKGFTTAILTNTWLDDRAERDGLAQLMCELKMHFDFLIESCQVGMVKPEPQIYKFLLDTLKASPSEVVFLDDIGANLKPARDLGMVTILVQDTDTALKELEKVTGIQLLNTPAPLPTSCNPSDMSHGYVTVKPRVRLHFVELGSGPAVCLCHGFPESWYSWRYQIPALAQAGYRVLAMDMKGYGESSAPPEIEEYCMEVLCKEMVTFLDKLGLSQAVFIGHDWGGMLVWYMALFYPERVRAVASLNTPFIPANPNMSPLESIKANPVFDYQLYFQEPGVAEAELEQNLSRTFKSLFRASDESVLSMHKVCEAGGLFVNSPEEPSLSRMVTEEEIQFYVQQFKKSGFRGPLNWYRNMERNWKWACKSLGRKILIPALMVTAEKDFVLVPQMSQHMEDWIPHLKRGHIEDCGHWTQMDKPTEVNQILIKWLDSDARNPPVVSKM
sEH activator = soluble epoxide hydrolase (human) activation | 91,000 tested, 0.04% active | purified human sEH enzymatic activity, activator screen | activation, % at 2 µM; in the data active = activation above about 37%
CYP2C9 activ = activators of human CYP2C9; AID 1024; recombinant CYP2C9, luciferin-H conversion, luminescence; active compounds read high; factor 1 = untreated enzyme, 0 = blocked; P11712; 96,000 tested, 1.4% active; activation factor at 5 µM;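 active = activation factor of 2 or more for CYP2C9 at a 5 µM dose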;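 note: 0 = sulfaphenazole-blocked wells and 1 = vehicle-only wells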
CYP2C19 act = cytochrome P450 2C19 (human) activation; P33261; recombinant CYP2C19, luciferin-H EGE luminescence; active compounds read high; 0 = fully inhibited enzyme, 1 = untreated enzyme; activation factor at 5 µM; 96,000 tested, under 10 active; AID 1025;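 active = activation factor of at least 2 at 5 µM in the primary screen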;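 note: 0 = wells with 2.5 mM tranylcypromine and 1 = vehicle-only wells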
CYP2C19 inhib = human CYP2C19 inhibition | CYP2C19 Supersomes, luciferin-H EGE luminescence, 30 min | P33261 | 96,000 tested, 21% active | inhibition, % at 5 µM;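 active = CYP2C19 inhibition above a set limit at 5 µM in the primary screen, cut at about 50% in these data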;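 note: plate controls were negative control wells for no effect and 2.5 mM tranylcypromine positive control for full effect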
CYP2C9 inhib = human CYP2C9 inhibition. P11712. inhibition, % at 5 µM. 96,000 tested, 20% active. CYP2C9 Supersomes, luciferin-H conversion, luminescence;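 active = blocking of liver enzyme CYP2C9 beyond about 50% at 5 µM, limit read from the data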
The depositor's hits bear a star; · = no result given; ! = not confirmed by another sample.

SMILES	sEH inh	sEH activator	CYP2C9 activ	CYP2C19 act	CYP2C19 inhib	CYP2C9 inhib
CC(=O)Nc1ccc(S(=O)(=O)N(C)CC(=O)Nc2ccccc2N2CCOCC2)cc1	·	·	1.3	0.9	13.1	-33.9
CC1CCc2nn(CC(=O)NC3CCCC(C)C3C)cc2C1 (centres undefined)	·	·	1	1	2.4	3.1
CCN(CC)C(=O)c1csc(Nc2ccc(C)cc2)n1	6.8	-7.2	0.4	0.2	81.1*	60.7*
CCCC(c1nnnn1Cc1ccccc1)N1CCN(c2ccccc2OC)CC1 (centres undefined)	·	·	0.5	0.4	56.9*	48.7
Cc1cccc(NC(=O)CCn2ccnc2C)c1	7.4	-4.6	0.9	0.4	62.0*	14.1
CC(C)N1C(=S)SC(C)(C)C1NO (centres undefined)	3.9	-6.4	1.1	0.9	13.5	-6.6
COc1cc2[nH]c(=O)n(CCCCCC(=O)N3CCN(c4ccccc4)CC3)c(=O)c2cc1OC	1.3	-2.4	0.3	0.2	78.8*	70.0*
O=C(O)c1cn(-c2ccccc2)nc1-c1ccncc1	0.9	3.4	0.8	0.9	7.9	18.1
COc1ccc(/C=N/n2c(SC)nnc(C(C)(C)C)c2=O)cc1OC	-1.0	-0.3	0.4	0.3	71.1*	56.8*
CC(C)OC(=O)NCN1C(=O)C2C3C=CC(C3)C2C1=O (centres undefined)	-4.3	4.0	1	1	-1.8	-4.9
CC1CCCCN1C(=O)/C(=C\c1ccccc1)c1ccccc1 (centres undefined)	-1.8	2.6	0.2	0.5	49.0	83.6*
CCOC(=O)CCc1c(C)n(CC)c2cc(-c3ccccc3OC)nn2c1=O	-9.5	10.1	1	1	3.2	3.4
CCOc1ccc(/C(O)=C2\C(=O)C(=O)N(c3cc(C)on3)C2c2ccccc2OC)cc1 (centres undefined)	3.8	-2.3	1.1	1	-1.2	-8.8
COc1cc(S(=O)(=O)N2CCOCC2)ccc1F	5.2	-7.2	1.6	0.7	33.1	-63.2
Cc1cc(C(=O)COc2cccc(-n3cnnn3)c2)c(C)n1-c1ccccc1	-13.7	13.2	0.8	0.1	86.1*	22.1
Cc1cc(NCCCn2ccnc2)n2c(nc3ccccc32)c1C#N	0.6	-4.8	0.2	0.2	77.0*	83.0*
O=C1COc2ccc(C(=O)CSc3nnc(-c4cccs4)n3Cc3ccccc3)cc2N1	-1.5	4.6	0.4	0.5	51.7*	62.6*
Cc1ccc2nc(C3CCN(S(=O)(=O)c4ccc5ccccc5c4)CC3)[nH]c2c1	48.4	-48.1	3*	0.6	37.8	-195.3
CCOC(=O)Cc1c[nH]c2ccccc12	6.6	-8.2	0.9	0.9	14.9	8.9
CC(OC1=CC(=O)CCC1)C(=O)c1ccccc1 (centres undefined)	8.4	-6.2	1	0.9	6.5	1.7
O=C(Nc1nccs1)c1ccc(S(=O)(=O)NCC2CCCCC2)cc1	16.7	-17.1	0.9	0.9	8.4	10.1
CCN1CCc2c(C#N)c(N3CCCCC3)nc(N3CCOCC3)c2C1	8.2	-8.5	0.3	0.6	39.7	67.8*
O=C(CN(Cc1ccccc1)C(=O)CCC(=O)Nc1nccs1)NCc1ccco1	·	·	0.7	0.4	60.6*	26.5
Cc1cccc(NC(=O)C2CCN(S(=O)(=O)c3cccc4nsnc34)CC2)n1	4.8	-7.0	1	0.6	41.2	4.5
O=C(c1csc2c1CCCC2)N1CCN(c2ncccn2)CC1	-2.5	3.1	0.2	0.3	65.1*	82.1*
SMILES	sEH inh	sEH activator	CYP2C9 activ	CYP2C19 act	CYP2C19 inhib	CYP2C9 inhib
Cc1ccc(-c2cc(C(F)F)n3ncc(C(=O)Nc4ccc(S(=O)(=O)Nc5ccccc5C)cc4)c3n2)cc1	-7.7	7.8	0.2	0.9	5.7	82.5*
COc1ccc2[nH]c(=O)c(CN(Cc3ccccc3)Cc3nnnn3CC3CCCO3)cc2c1 (centres undefined)	·	·	0.6	0.3	72.3*	43.2
C/C=C/COC(=O)c1[nH]c2c(c1C)C(=O)CC(c1ccc(N(C)C)cc1)C2 (centres undefined)	·	·	0.4	0.8	17.8	64.6*
O=C(Nc1cccn(Cc2c(Cl)cccc2Cl)c1=O)c1ccc(Cl)cc1Cl	7.5	-4.9	0.4	0.3	65.0*	56.4*
Cc1cc(C)n(Cc2ccc(Cl)cc2Cl)c(=O)c1S(=O)(=O)c1ccccc1	10.9	-10.0	0.1	0.6	44.2	91.5*
Cc1ccc2c(c1)nnn2C1CCN(C(=O)C2CCCCC2)CC1	·	·	0.4	0.1	90.7*	60.9*
N#CCC(=O)N/N=C/c1ccc(OS(=O)(=O)c2ccccc2)cc1	11.4	-9.8	0.9	0.8	19.5	8.5
Cc1cc(C)c2ccc(C(=O)O)nc2c1O	-7.7	4.6	1.1	1.1	-13.3	-12.5
CCCCN(CC)CCNc1c(NC2CCN(C(=O)OCC)CC2)c(=O)c1=O	·	·	0.3	0.7	29.6	65.6*
CCN(CC)CCN(CC)Cc1ccccc1Br	·	·	1	1	4.9	-4.1
CCOc1ccccc1NC(=O)c1ccccc1NS(C)(=O)=O	0.9	0.4	0	0.9	9.3	95.9*
Cc1cc2c(cc1C)N(C(=O)CSc1nncn1C)C(C)(C)c1ssc(=S)c1-2	4.5	-2.1	·	·	·	·
c1ccc2c(c1)sc1nnnn12	-1.8	1.3	1	1	0.9	0.8
Cc1ccc(N(CC(=O)Nc2ccccc2-c2ccccc2)S(=O)(=O)c2ccccc2)cc1	-3.2	3.7	0.4	0.5	54.9*	59.6*
Cc1[nH]c(=O)[nH]c(=O)c1S(=O)(=O)N(C)Cc1ccccc1	·	·	0.9	1	-0.2	7.0
Nn1c(SCC(=O)Nc2ccc3c(c2)OCO3)nnc1-c1ccncc1	-5.7	5.0	0.8	1	-2.0	21.9
C=CCNC(=O)c1ccc(OC)cc1OC	-15.3	13.1	1.1	0.8	15.0	-7.8
CCOc1c(Cl)cc(CNCC(C)C)cc1OC	4.2	-4.0	1	0.3	70.6*	1.1
CCCCn1c(=O)c(C(=O)c2ccccc2)nc2ccccc21	0.8	-1.9	1.1	0.5	46.0	-15.0
O=C(NC1CC1)C1=NOC(CNc2ncc(C(F)(F)F)cc2Cl)C1 (centres undefined)	-15.0	13.7	2.4*	0.2	84.6*	-138.8
Cc1cc(C)n(-c2nncn2/N=C/c2ccccc2F)n1	-8.3	8.1	1.1	1.1	-8.9	-10.0
CCOc1c(C)cc(-c2ncccc2O)cc1C	-9.7	8.8	0.8	0.3	68.9*!	21.6
O=c1oc(Nc2cccc(F)c2)nc2ccccc12	-8.4	6.2	0.9	1	4.0	8.4

Assay outcomes deposited in PubChem by several laboratories.
